Shown are actives, neighbours in structure and some others; about 6.8% of the full set was active somewhere.
Pf Dd2 growth: P. falciparum Dd2 growth inhibitors, primary screen, SYBR Green fluorescence, single dose replicates; 72 h; active compounds read low; activity change, % at 10 µM; 2.3% of 94,000 active; AID 1159554, 2015; in the data active means activity change below about -80%; inconclusive means no clear call, values can overlap the other calls
T cruzi growth-1: T. cruzi intracellular proliferation inhibitors, primary screen, cell-based, beta-gal Tulahuen parasites, NIH3T3 host, luminescence. T. cruzi beta-gal in NIH3T3, GalScreen luminescence, 90 h. inhibition, % at 8.34 µM. 5.9% of 77,000 active. AID 624255, 2012;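 active means mean inhibition above about 93%, with at least 55% of replicates each passing it, limit read from the data, passing the limit was not always enough; inconclusive means only one of those two conditions holds; inactive means neither condition holds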
C diff HTS: C. difficile growth inhibitors, primary screen, HTS; 0.25% of 86,000 active; growth activity, negative = inhibition, % at 16 µg/mL (by protocol); Clostridium difficile clinical isolate growth, OD600, 24 h; active compounds read low; AID 1259249, 2017;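 active means mean growth activity at or below -80% and every replicate also at or below -80%; inconclusive means mean at or below -80% but some replicate above -80%; inactive means mean growth activity above -80%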
T cruzi growth-2: T. cruzi intracellular proliferation inhibitors, confirmation, cell-based, NIH3T3 host, beta-gal parasite, luminescence, cherry-pick. shares compounds with T cruzi growth-1. T. cruzi beta-gal in NIH3T3, GalScreen luminescence, 90 h. inhibition, % at 8.35 µM. 72% of 5,600 active. AID 651739, 2012;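 active means mean replicate inhibition above about 95% and at least 55% of replicates individually reaching it, limit read from the data; inconclusive means only one of the two criteria is met; inactive means neither criterion is met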
T cruzi growth-3: inhibitors of intracellular T. cruzi replication, confirmation, NIH3T3 host cells, beta-gal parasites, cherry-pick, set 2; T. cruzi beta-gal in NIH3T3, GalScreen luminescence, 90 h; inhibition, % at 2.09 µM; 21% of 5,600 active; AID 651740, 2012; shares compounds with T cruzi growth-1;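 active means mean inhibition above about 95%, with at least 55% of replicates also reaching it, limit read from the data; inconclusive means meets just one of the two conditions; inactive means meets neither condition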
NIH3T3 tox: cytotoxicity in mouse NIH/3T3 fibroblasts, confirmation, cytotoxicity control for T. cruzi proliferation inhibitor project, cell-based, cherry-pick, single point. NIH/3T3 viability, CellTiter-Glo ATP luminescence, 90 h. shares compounds with T cruzi growth-1. cytotoxicity (signal decrease), % at 8.35 µM. AID 651742, 2012. 14% of 5,600 active;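 active means mean signal decrease across replicates above about 35% based on untreated-well scatter, with enough replicates individually passing, limit read from the data; inconclusive means no rule stated though some were filed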
3T3 cytotox 2: NIH/3T3 fibroblast cytotoxicity, confirmation, cytotoxicity control, cell-based, cherry-pick, single point, set 2. shares compounds with T cruzi growth-1. NIH/3T3 viability, CellTiter-Glo ATP luminescence, 90 h. inhibition, % at 24.9 µM. 56% of 5,600 active. AID 651744, 2012;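 active means mean loss of cell viability signal at or above a set limit, and enough replicates individually reaching it; inconclusive means meets only the mean limit or only the replicate share; inactive means meets neither condition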
Each line names hits and unclear results; the compound was inactive in the other large screens (follow-up assays come after a bar, where shown).

CNC[C@@H]1Oc2cc(C#CCC3CCCC3)ccc2S(=O)(=O)N([C@@H](C)CO)C[C@@H]1C	T cruzi growth-1 inconclusive | T cruzi growth-2 inactive | T cruzi growth-3 inactive | NIH3T3 tox 50.6 | 3T3 cytotox 2 105.6
Cc1noc(C)c1NC(=O)Nc1ccc2c(c1)C(=O)N([C@H](C)CO)C[C@H](C)[C@H](CN(C)C(=O)Nc1ccc(C(F)(F)F)cc1)OCCCC[C@H](C)O2	none
C[C@@H]1CN([C@H](C)CO)S(=O)(=O)c2ccc(-c3ccc(F)cc3)cc2O[C@H]1CN(C)C(=O)Nc1ccc(F)cc1	T cruzi growth-1 114 (no result: C diff HTS) | T cruzi growth-2 106 | T cruzi growth-3 inactive | NIH3T3 tox 38 | 3T3 cytotox 2 74
Cc1ccccc1S(=O)(=O)N1C[C@H](O)COC[C@H]2O[C@@H](CC(=O)NCc3ccccc3Cl)CC[C@@H]21	none (no result: Pf Dd2 growth)
COc1cccc(C(=O)Nc2ccc3c(c2)C(=O)N(C)C[C@@H](OC)[C@@H](C)CN(C(C)=O)[C@H](C)CO3)c1	none
C[C@@H]1CCCCO[C@H](CN(C)C(=O)C2CCCCC2)[C@H](C)CN([C@@H](C)CO)C(=O)c2cc(NC(=O)Nc3ccc(C(F)(F)F)cc3)ccc2O1	T cruzi growth-1 118 | T cruzi growth-2 98 | T cruzi growth-3 118 | NIH3T3 tox inactive | 3T3 cytotox 2 inactive
CCCc1cn(CC[C@H]2CC[C@H](NC(=O)C3CC3)[C@@H](CO)O2)nn1	none (no result: T cruzi growth-1)
O=C(Nc1ccccc1F)N1CCCCN2[C@H](C1)[C@@H](c1ccc(/C=C/c3ccccc3)cc1)[C@@H]2CO	none
C[C@@H]1CCCCO[C@H](CN(C)Cc2ccc(C(F)(F)F)cc2)[C@H](C)CN([C@@H](C)CO)C(=O)c2cc(NC(=O)Nc3ccc4c(c3)OCO4)ccc2O1	none (no result: C diff HTS)
Cc1cc(C(=O)Nc2cccc3c2O[C@H](CN(C)Cc2ccc(C(=O)Nc4ccccc4N)cc2)[C@H](C)CN([C@@H](C)CO)C3=O)n(C)n1	Pf Dd2 growth -82, T cruzi growth-1 93 | T cruzi growth-2 inactive | T cruzi growth-3 inactive | NIH3T3 tox 46 | 3T3 cytotox 2 91
CO[C@H]1CN(C)C(=O)c2cc(NC(=O)Cc3ccccc3)ccc2OC[C@H](C)N(CC2CC2)C[C@H]1C	none
Cc1ccc(S(=O)(=O)N(C)C[C@H]2Oc3c(NC(=O)c4nc5ccccc5s4)cccc3C(=O)N([C@@H](C)CO)C[C@@H]2C)cc1	T cruzi growth-1 115 | T cruzi growth-2 inconclusive | T cruzi growth-3 inactive | NIH3T3 tox inactive | 3T3 cytotox 2 44
CCCC#Cc1ccc([C@H]2[C@@H](C#N)N(C(=O)CN3CCOCC3)[C@H]2CO)cc1	T cruzi growth-1 98 | T cruzi growth-2 103 | T cruzi growth-3 inactive | NIH3T3 tox inactive | 3T3 cytotox 2 inconclusive
CCCC#Cc1ccc([C@H]2[C@@H](CO)N(C(C)=O)[C@H]2CN(C)S(C)(=O)=O)cc1	none (no result: T cruzi growth-1, C diff HTS)
C[C@H]1CN([C@@H](C)CO)C(=O)c2cccc(NC(=O)CCCCCC(=O)Nc3ccccc3N)c2O[C@@H]1CN(C)C(=O)Nc1ccc(F)cc1	none (no result: T cruzi growth-1)
CCN(C[C@@H]1[C@@H](c2ccc(-c3ccccc3)cc2)[C@H](CO)N1C(C)=O)C(C)=O	T cruzi growth-1 inconclusive | T cruzi growth-2 inactive | T cruzi growth-3 inactive | NIH3T3 tox inactive | 3T3 cytotox 2 inactive
CCC(=O)N1C[C@@H](C)[C@@H](OC)CN(C)C(=O)c2cc(NC(=O)Nc3cccc(F)c3)ccc2OC[C@@H]1C	none (no result: C diff HTS)
C[C@H](CO)N1C[C@H](C)[C@@H](CN(C)C(=O)Nc2ccc3c(c2)OCO3)Oc2ncc(-c3cncnc3)cc2C1=O	T cruzi growth-1 104 | T cruzi growth-2 inactive | T cruzi growth-3 inactive | NIH3T3 tox inactive | 3T3 cytotox 2 inactive
C[C@@H]1CN([C@H](C)CO)C(=O)c2cc(NS(=O)(=O)c3ccc(Cl)cc3)ccc2O[C@@H](C)CCCCO[C@H]1CN(C)S(=O)(=O)c1ccc(F)cc1	T cruzi growth-1 103 | T cruzi growth-2 100 | T cruzi growth-3 110 | NIH3T3 tox inactive | 3T3 cytotox 2 inactive
N#C[C@H]1[C@@H](c2ccc(-c3ccc(F)cc3)cc2)[C@H](CO)N1c1nc(-c2ccccc2)cs1	none
CCCNC(=O)Nc1ccc2c(c1)C(=O)N(C)C[C@H](OC)[C@@H](C)CN(Cc1ccccc1)[C@H](C)CO2	none (no result: Pf Dd2 growth, C diff HTS)

From PubChem BioAssay
